Screening data (PubChem)
Only some compounds are listed: those with a hit (about 21% of all), similar ones and a draw of the others.
CHX counter – counter-screen hit for Shiga toxin inhibitors, cycloheximide; cell reporter, cycloheximide protein synthesis inhibition counterscreen; max response, %; 300,000 compounds, 12% hits; AID 2314; in the data active = max response mostly above about 13%, no sharp cut-off; inactive = mostly below about 14%; also: read at 38.3 µM for the half of the compounds with a filed dose; 0% is about no effect
Shiga inhibitor – inhibitors of Shiga toxin in Vero cells | Vero cells, Shiga toxin protein synthesis inhibition reporter | inhibition, % at 38.7 µM | 290,000 compounds, 9.2% hits; in the data active = inhibition mostly above about 28%, no sharp cut-off; inactive = mostly below about 43%; also: 0% is about no effect
AMA1-RON2 inh – AMA1-RON2 (P. falciparum) interaction inhibition; AlphaScreen AMA1-biotinylated RON2 peptide binding; Potency, µM (series often up to 58.2 µM), for inactives: top-dose activity change, negative = inhibition, usual class: inhibitors; 360,000 compounds, 0.2% hits;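 also: potency is read from the fitted curve at half-maximal effect; 0% = vehicle wells and -100% = peptide control; nearly all actives have a fitted effect of over 45% in size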
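AMA1 (3D7) with his tag at 25 nM final met compounds first, then biotinylated RON2 peptide at 25 nM; detection used donor plus acceptor beads, 10 µg/mL apiece, read by AlphaScreen after 30 min at room temperature.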
Pf growth 96h – P. falciparum growth inhibition at 96 hour, primary screen for plastid delayed-death inhibitors. 320,000 compounds, 6.9% hits. Potency, µM (doses to about 28.7 µM), for the others: at the highest dose activity change, negative = inhibition, most hits filed as inhibitors. AID 504834. P. falciparum luciferase reporter growth, 96 h; also: potency is read from the fitted curve at half-maximal effect; % is scaled to controls: 0 for no effect and ±100 for the full control effect
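Two parasite generations (96 h, 37 C, 5% CO2) of compound exposure in infected erythrocytes (0.05% parasitemia, 2% hematocrit). Luciferase-reporter P. falciparum; decreased luminescence indicates inhibited growth, aimed at apicoplast-acting delayed death.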
Pf growth 48h – inhibits P. falciparum growth in the first generation, 48 h. AID 504832. 310,000 compounds, 5.9% hits. P. falciparum luciferase growth in erythrocytes, 48 h. Potency, µM (top dose mostly 28.7 µM), without a hit: at the top dose activity change, negative = inhibition, actives largely listed as inhibitors; also: potency is read from the fitted curve at half-maximal effect; % is scaled to controls: 0 for no effect and ±100 for the full control effect
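Luminescence readout; reporter = integrated firefly luciferase in P. falciparum. RBC culture at 2% hematocrit, 0.1% parasitemia final, 37 C/5% CO2; decreased signal taken as growth inhibition.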
HCV inh – HCV inhibition; Huh7.5.1 HCVcc-Cre infection, luciferase reporter, 44 h; 340,000 compounds, 3.4% hits; Potency, µM (series often up to 41.8 µM), without a hit: top-dose activity change, negative = inhibition, most hits filed as inhibitors; also: potency is read from the fitted curve at half-maximal effect; % is scaled to controls: 0 for no effect and ±100 for the full control effect
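Cells (1,000/well) were plated 4 h before compound, then infected with HCVcc-Cre virus (~0.5 moi). After 44 h further culture, infection was read as luciferase luminescence following a 15 min substrate incubation at room temperature.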
Active calls of the source: *; i = inactive; ? = inconclusive; . = no result given; [ ] = another dose, or the depositor's remark. Unless noted, calls follow the shape of the dose curve; as a rule, active = well fitted curve in the direction sought with a large enough effect; inconclusive = small, poorly fitted or top-dose-only effect, or another doubt; inactive = no such curve, though single readings can be large; an effect the other way counts as inactive or inconclusive.

SMILES	CHX counter	Shiga inhibitor	AMA1-RON2 inh	Pf growth 96h	Pf growth 48h	HCV inh
Cc1ccc(CN(C(=O)c2cc3ccccc3oc2=O)C2CCS(=O)(=O)C2)cc1 (stereo unspecified)	39*	73*	-3%	-20%	1%	-7%
O=C(Nc1ccc(Cl)cc1)c1ccc(-n2cccn2)c([N+](=O)[O-])c1	24*	30	8%	?	?	?
CC1(C)COC(c2cc([N+](=O)[O-])ccc2Cl)=N1	-1	-8	2%	23%	.	-3%
C(#CCN1CCOCC1)COCc1ccccc1	1	-5	-4%	10µM*	38%	5%
O=C(CCSc1ccccc1Cl)Nc1cccc([N+](=O)[O-])c1	45*	73*	-2%	100%	111%	?
COC(=O)c1sccc1NC(=S)Nc1ccc(F)cc1	-4	-11	58%	-14%	2%	32%
Cn1c(NC(=O)C[n+]2cc(-c3ccc(Cl)c(Cl)c3)n3c2CCC3)cc(=O)n(C)c1=O	-3	-3	-4%[2.32 µM]	0.83µM*	1.3µM*	8%
O=C(O)Cc1cccc2ccccc12	.	.	-1%	67%	33%	10%
Cc1ccc(C(=O)Nc2ccccc2N2CCCC2)cc1	0	.	-13%	20%	-1%	-18%
CCOC(=O)c1sc(Nc2nc3c(OC)cccc3s2)cc1C	53*	108*	-11%[11.6 µM]	-64%	-57%	10µM*
COC(=O)/C=C/c1cccc(N(Cc2ccc(-c3ccc(N(C)C)cc3)cc2)C(=O)C2CCCCC2)c1	7	-4	.	.	.	.
O=C(NCc1ccncc1)[C@@H]1CCCN1C(=O)[C@@H]1CCCN1C(=O)c1cccc2ccccc12	.	.	-12%	.	.	.
Cc1cc(-n2c(SCc3ccccc3F)nc3n[nH]c(C)c3c2=N)ccc1Cl	21	-9	-9%	4.7µM*	?	10µM*
CCC(=O)Nc1cc(-c2nn(C)c(=O)c3ccccc23)ccc1N1CCCCC1	-3	-3	48%	75%	5.2µM*	4%
Cc1c(Br)ccc(NC(=O)CCN2C(=O)C3C4CCC(C4)C3C2=O)c1C (stereo unspecified)	19*	34*	-1%	83%	65%	-1%
O=C(O)Cc1ccc2ocnc2c1	-1	9	-4%	31%	13%	27%
CCOC(=O)c1sc(NC(=O)COc2ccc3c(c2)OCO3)nc1C	-3	-7	-7%	9%	42%	-2%
CC(NC(=O)c1ccco1)C(=O)N1CCN(C(c2ccccc2)c2ccccc2)CC1 (stereo unspecified)	2	-5	-3%	31%	13µM*	.
O=C(Nc1c(-c2ccc(Cl)cc2)[nH][nH]c1=O)c1ccccc1Cl	.	.	10%	.	.	.
COc1cc(S(=O)(=O)NCC(c2ccco2)N2CCCCC2)ccc1NC(C)=O (stereo unspecified)	.	.	-10%	-21%	?	-15%
CC(CCc1ccccc1)NC(=O)c1ccc(Br)cc1 (stereo unspecified)	12	23	4%	?	61%	-19%
COc1cc(OC)cc(C(=O)NCC(=O)Nc2ccc(OC)c(Cl)c2)c1	0	3	2%	-1%	-1%	-11%
CC(CCc1ccccc1)NC(=O)COC(=O)C(CCC(N)=O)NC(=O)c1ccc(F)cc1 (stereo unspecified)	.	.	15%	9%	6%	19%
CCCCOc1ccc(-c2nnn(C(C)(C)C(=O)OC)n2)cc1	32*	57*	16%	.	16%	6%
Cc1cc(OCC(=O)OCC(=O)N2CCCc3ccccc32)ccc1Cl	.	.	15%	.	.	.
SMILES	CHX counter	Shiga inhibitor	AMA1-RON2 inh	Pf growth 96h	Pf growth 48h	HCV inh
Cc1cccc(CN(C)C)c1OC(=O)N(C)C	7	-15	10%	5.9µM*	19%	15%
Cn1c(SCCN2CCOCC2)nc2sc3c(c2c1=O)CCCC3	7	11	-4%	-4%	-8%	-4%
CCCOc1ccc(/C=N/NC(=S)Nc2ccccc2[N+](=O)[O-])c(O)c1	93*	75*	45%	?	2.6µM*	?
CCc1nc2ccccc2c(C(=O)OCC(=O)NCc2ccc3c(c2)OCO3)c1C	-5	-9	-1%	?	-11%	?
CCN1/C(=C/C=C/c2sc3ccccc3[n+]2CC)Sc2ccccc21	.	.	?	0.15µM*	0.33µM*	1.6µM*
CC1CCN(CC(=O)N2c3ccccc3CC2C)CC1 (stereo unspecified)	-5	-10	14%	0.59µM*	11%	5%
CCOC(=O)[C@]12CCCC=C1N(CCc1ccc(OC)c(OC)c1)C(=O)[C@H](CC(=O)NCc1ccc(C)o1)C2	.	.	-11%	.	.	.
Cc1ccc(C(=O)c2c(C)oc3c2C(=O)C(=O)c2ccccc2-3)cc1	18	4	-24%	?	?	7.1µM*
CC(C)(C)CC(=O)Nc1ccc(Nc2ccccc2)cc1	23*	47*	-17%	147%	49%	2%
Cc1ccc2nc3c(c(N)c2c1)CCN3c1ccccc1	13	27	-7%	?	?	?
O=C(N/N=C/c1ccc(O)cc1)Nc1cccc2nsnc12	40*	94*	4%	49%	4%	?
COc1ccc(S(=O)(=O)N(C)C)cc1NC(=O)Cc1c[nH]c2ccccc12	-2	1	14%	?	?	10%
COC(=O)[C@]12CCCCC=C1N(Cc1ccc(Cl)cc1Cl)C(=O)[C@H](CC(=O)NCCc1ccccc1OC)C2	.	.	-7%	.	.	.
COc1ccccc1N1CCN(/N=C/C=C/c2ccccc2[N+](=O)[O-])CC1	13	67*	5.6µM*	2%	-1%	?
COC(=O)c1sccc1NC(=O)c1ccc(C(C)C)cc1	3	8	-6%	10µM*	14%	15%
C=CCNC(=S)N/N=C/c1ccc(-c2ccc(Br)cc2)o1	14	-8	21%	58%	?	-1%
Cc1ccc(C(=O)N[C@@H](C)CN2C3=NC[C@H](Cc4ccccc4)N3C[C@H]2Cc2ccc(O)cc2)cc1Br	-7	-4	-13%	1.3µM*	2.1µM*	-8%
CCOC(=O)C1=C(COC(=O)CNS(=O)(=O)c2ccc(NC(C)=O)cc2)NC(=O)NC1C (stereo unspecified)	.	.	23%	.	.	6%
CC(C)[C@H]1COC(c2cccc([N+](=O)[O-])c2)=N1	14	i	.	.	.	.
CCCCNC(=O)c1nc(C2CCNCC2)oc1-c1ccccc1	.	.	-9%	.	.	.
